Measurements from ChEMBL document CHEMBL1961873, “Compounds: GSK PKIS; Assays: Nanosyn kinase panel” (2012).

How the values were obtained:
[1] = biological target: T1, Inhibitor of nuclear factor kappa-B kinase subunit epsilon (Homo sapiens) (UniProt Q14164); details: at 1 µM;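 note: reported values are averaged percent inhibition figures against human IKKε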
T1 sequence (whole entry): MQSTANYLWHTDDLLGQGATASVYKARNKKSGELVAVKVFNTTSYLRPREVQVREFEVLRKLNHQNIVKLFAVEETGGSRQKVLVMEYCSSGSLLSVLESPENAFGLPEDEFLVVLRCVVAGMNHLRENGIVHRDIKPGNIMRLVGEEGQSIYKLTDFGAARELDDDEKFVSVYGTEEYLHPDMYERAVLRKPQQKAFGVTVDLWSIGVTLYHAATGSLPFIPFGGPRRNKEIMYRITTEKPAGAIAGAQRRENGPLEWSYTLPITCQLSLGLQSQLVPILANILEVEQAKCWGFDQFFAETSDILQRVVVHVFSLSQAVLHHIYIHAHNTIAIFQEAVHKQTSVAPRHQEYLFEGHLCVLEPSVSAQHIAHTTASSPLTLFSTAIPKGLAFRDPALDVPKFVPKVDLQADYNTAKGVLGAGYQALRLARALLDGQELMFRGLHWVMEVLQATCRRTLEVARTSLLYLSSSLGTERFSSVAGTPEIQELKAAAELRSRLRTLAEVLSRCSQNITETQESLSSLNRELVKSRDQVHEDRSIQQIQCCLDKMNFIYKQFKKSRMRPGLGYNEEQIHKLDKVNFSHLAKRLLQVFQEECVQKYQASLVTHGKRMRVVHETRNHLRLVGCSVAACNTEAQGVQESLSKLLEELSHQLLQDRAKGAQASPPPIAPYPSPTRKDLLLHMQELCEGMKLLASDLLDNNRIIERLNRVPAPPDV

[2] = biological target: T2, Serine/threonine-protein kinase Nek1 (Homo sapiens) (UniProt Q96PY6); details: at 0.1 µM
T2 sequence (whole entry): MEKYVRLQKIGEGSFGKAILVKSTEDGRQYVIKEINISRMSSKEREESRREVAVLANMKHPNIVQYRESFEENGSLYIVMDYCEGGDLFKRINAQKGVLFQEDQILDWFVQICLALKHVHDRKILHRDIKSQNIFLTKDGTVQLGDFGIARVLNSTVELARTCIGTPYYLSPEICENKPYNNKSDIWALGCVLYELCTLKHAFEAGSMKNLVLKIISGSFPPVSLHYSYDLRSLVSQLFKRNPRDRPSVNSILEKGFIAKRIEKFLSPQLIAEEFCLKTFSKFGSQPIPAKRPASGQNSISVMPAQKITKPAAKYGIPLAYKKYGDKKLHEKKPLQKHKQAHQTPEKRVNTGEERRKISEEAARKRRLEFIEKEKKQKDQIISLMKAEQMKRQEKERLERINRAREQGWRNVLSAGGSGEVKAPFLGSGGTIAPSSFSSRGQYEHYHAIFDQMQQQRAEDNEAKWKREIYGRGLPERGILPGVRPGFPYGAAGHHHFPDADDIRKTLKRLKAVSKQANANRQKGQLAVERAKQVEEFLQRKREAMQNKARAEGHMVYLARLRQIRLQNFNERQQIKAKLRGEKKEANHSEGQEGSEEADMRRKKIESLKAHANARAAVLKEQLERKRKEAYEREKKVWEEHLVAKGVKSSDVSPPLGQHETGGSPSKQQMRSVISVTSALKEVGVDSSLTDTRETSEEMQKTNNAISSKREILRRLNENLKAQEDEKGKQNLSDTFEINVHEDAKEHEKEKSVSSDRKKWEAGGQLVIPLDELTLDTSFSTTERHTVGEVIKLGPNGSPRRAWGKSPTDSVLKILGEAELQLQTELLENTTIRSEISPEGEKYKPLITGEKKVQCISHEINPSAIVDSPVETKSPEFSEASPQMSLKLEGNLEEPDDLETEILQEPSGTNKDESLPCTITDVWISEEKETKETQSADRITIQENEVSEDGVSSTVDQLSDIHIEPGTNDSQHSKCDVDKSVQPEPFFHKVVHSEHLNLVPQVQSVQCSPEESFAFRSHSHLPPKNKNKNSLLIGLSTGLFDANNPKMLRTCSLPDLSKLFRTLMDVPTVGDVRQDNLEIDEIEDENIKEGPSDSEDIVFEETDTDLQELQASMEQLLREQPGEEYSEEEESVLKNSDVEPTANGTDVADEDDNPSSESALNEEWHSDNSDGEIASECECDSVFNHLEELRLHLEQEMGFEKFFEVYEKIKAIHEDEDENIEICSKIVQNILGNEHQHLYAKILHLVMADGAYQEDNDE

[3] = biological target: T2, Serine/threonine-protein kinase Nek1 (Homo sapiens); details: at 1 µM
[4] = biological target: T3, Serine/threonine-protein kinase Nek2 (Homo sapiens) (UniProt P51955); details: at 0.1 µM
T3 sequence (whole entry): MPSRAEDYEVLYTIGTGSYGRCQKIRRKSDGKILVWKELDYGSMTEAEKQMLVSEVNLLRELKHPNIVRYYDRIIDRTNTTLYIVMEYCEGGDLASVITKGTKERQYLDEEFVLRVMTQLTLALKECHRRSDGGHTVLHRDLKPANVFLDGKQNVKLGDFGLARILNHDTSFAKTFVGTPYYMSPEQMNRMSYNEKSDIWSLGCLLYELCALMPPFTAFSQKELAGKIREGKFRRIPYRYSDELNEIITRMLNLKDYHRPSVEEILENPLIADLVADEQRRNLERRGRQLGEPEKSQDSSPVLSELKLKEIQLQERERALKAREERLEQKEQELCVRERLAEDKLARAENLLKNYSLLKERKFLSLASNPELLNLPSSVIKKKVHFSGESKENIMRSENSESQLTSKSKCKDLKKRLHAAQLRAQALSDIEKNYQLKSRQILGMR

[5] = biological target: T3, Serine/threonine-protein kinase Nek2 (Homo sapiens); details: at 1 µM
[6] = biological target: Serine/threonine-protein kinase Nek6 (Homo sapiens) (UniProt Q9HC98); details: at 0.1 µM
[7] = biological target: Serine/threonine-protein kinase Nek6 (Homo sapiens) (UniProt Q9HC98); details: at 1 µM
[8] = biological target: Serine/threonine-protein kinase Nek7 (Homo sapiens) (UniProt Q8TDX7); details: at 0.1 µM
[9] = biological target: Serine/threonine-protein kinase Nek7 (Homo sapiens) (UniProt Q8TDX7); details: at 1 µM
[10] = biological target: T4, Serine/threonine-protein kinase Nek9 (Homo sapiens) (UniProt Q8TD19); details: at 0.1 µM
T4 sequence (whole entry): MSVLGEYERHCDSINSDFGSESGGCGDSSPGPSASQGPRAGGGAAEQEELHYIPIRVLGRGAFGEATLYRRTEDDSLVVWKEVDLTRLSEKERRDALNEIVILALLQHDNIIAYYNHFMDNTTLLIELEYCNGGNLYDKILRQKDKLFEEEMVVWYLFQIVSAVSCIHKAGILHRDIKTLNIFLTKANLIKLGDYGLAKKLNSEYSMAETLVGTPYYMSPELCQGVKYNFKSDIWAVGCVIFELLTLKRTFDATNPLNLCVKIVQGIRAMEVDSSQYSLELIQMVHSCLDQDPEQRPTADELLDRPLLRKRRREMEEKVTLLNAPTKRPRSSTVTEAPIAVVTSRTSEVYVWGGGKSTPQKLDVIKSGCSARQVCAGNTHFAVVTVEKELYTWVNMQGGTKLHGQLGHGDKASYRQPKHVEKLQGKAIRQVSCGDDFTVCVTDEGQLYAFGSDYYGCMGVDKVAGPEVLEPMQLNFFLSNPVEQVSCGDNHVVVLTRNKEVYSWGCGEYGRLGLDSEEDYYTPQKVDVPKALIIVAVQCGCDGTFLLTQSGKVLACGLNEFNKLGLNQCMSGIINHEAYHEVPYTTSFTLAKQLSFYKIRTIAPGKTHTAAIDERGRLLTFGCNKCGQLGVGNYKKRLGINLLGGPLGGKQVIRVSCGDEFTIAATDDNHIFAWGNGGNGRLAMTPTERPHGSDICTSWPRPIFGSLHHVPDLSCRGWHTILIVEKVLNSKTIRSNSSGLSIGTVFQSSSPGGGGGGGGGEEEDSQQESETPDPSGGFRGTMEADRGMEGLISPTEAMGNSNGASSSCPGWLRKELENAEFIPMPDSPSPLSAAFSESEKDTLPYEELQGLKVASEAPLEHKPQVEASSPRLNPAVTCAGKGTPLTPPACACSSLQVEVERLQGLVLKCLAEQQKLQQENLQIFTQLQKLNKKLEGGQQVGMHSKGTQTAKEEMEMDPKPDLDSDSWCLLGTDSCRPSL

[11] = biological target: T4, Serine/threonine-protein kinase Nek9 (Homo sapiens); details: at 1 µM
[12] = biological target: Serine/threonine-protein kinase PLK1 (Homo sapiens) (UniProt P53350); details: at 0.1 µM
[13] = biological target: Serine/threonine-protein kinase PLK1 (Homo sapiens) (UniProt P53350); details: at 1 µM
[14] = biological target: T5, Dual specificity protein kinase TTK (Homo sapiens) (UniProt P33981); details: at 0.1 µM
T5 sequence (whole entry): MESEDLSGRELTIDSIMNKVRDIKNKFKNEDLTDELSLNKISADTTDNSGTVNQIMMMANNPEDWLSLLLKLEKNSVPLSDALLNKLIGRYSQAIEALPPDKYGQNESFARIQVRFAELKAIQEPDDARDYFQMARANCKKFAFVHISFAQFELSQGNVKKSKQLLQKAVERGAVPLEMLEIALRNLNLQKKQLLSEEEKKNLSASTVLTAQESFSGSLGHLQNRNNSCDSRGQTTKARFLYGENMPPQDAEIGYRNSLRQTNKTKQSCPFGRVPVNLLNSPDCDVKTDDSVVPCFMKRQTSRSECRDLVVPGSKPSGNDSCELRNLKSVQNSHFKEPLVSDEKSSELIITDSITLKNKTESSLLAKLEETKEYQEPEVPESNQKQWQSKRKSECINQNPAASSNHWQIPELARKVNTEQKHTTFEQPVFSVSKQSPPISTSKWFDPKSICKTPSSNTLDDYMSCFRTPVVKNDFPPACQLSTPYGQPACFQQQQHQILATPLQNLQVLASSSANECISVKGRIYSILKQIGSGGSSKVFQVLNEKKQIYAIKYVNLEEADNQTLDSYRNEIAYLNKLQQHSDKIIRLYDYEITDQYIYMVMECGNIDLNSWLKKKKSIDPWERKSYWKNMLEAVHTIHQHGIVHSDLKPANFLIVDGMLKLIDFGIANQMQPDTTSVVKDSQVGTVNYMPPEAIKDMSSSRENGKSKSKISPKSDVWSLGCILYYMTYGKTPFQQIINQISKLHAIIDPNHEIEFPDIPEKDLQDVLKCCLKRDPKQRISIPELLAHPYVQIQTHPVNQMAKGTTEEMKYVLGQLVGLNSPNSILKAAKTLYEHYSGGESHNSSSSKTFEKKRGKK

[15] = system: T6, Receptor-type tyrosine-protein kinase FLT3 (Homo sapiens), P36888 [D835Y]; details: at 1 µM
T6 sequence (whole entry): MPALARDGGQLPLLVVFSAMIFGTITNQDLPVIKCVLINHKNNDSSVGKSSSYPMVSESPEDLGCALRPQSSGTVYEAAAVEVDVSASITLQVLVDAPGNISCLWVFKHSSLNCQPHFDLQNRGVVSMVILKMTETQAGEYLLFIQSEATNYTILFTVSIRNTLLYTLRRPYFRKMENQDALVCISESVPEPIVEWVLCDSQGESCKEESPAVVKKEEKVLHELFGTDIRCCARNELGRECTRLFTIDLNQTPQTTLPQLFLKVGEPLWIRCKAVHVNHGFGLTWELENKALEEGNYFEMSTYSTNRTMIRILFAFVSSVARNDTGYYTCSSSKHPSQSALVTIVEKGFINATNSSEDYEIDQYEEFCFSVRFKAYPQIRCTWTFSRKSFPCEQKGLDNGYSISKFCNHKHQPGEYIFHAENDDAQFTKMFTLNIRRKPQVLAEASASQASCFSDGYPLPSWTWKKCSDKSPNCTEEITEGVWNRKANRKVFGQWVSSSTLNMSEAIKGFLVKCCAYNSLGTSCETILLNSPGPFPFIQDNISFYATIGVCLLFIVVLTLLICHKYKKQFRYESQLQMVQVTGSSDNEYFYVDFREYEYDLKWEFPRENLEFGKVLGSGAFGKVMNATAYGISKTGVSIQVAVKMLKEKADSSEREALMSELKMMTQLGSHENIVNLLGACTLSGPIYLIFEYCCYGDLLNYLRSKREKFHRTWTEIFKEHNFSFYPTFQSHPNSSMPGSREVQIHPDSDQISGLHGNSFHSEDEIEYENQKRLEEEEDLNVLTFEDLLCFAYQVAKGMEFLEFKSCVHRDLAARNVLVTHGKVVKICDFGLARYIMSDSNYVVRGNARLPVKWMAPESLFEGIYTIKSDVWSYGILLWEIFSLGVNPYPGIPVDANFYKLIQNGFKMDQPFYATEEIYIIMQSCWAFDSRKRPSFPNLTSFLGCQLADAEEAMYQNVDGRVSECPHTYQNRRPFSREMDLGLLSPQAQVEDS

[16] = biological target: Vascular endothelial growth factor receptor 3 (Homo sapiens) (UniProt P35916); details: at 0.1 µM
[17] = biological target: Vascular endothelial growth factor receptor 3 (Homo sapiens) (UniProt P35916); details: at 1 µM
[18] = biological target: Macrophage colony-stimulating factor 1 receptor (Homo sapiens) (UniProt P07333); details: at 0.1 µM
[19] = biological target: Macrophage colony-stimulating factor 1 receptor (Homo sapiens) (UniProt P07333); details: at 1 µM
[20] = biological target: Tyrosine-protein kinase Fyn (Homo sapiens) (UniProt P06241); details: at 0.1 µM
Sequence of Tyrosine-protein kinase Fyn (Homo sapiens) (P06241 2-537 limits assumed): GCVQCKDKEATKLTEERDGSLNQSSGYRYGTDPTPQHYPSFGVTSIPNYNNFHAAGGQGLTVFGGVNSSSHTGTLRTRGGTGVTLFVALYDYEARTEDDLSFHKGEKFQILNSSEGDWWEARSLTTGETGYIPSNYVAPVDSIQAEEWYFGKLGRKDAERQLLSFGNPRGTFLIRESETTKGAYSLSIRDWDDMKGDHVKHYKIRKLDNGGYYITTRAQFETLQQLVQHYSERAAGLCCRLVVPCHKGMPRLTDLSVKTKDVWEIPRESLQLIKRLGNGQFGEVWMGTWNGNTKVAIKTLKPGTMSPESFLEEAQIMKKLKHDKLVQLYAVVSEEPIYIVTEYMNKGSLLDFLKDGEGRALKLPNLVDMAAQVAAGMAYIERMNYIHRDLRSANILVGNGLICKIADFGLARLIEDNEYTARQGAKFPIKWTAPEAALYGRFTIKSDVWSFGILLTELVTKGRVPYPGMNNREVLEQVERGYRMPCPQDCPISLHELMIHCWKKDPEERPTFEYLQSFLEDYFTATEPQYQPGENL

Sequence of Macrophage colony-stimulating factor 1 receptor (Homo sapiens) (P07333 whole entry): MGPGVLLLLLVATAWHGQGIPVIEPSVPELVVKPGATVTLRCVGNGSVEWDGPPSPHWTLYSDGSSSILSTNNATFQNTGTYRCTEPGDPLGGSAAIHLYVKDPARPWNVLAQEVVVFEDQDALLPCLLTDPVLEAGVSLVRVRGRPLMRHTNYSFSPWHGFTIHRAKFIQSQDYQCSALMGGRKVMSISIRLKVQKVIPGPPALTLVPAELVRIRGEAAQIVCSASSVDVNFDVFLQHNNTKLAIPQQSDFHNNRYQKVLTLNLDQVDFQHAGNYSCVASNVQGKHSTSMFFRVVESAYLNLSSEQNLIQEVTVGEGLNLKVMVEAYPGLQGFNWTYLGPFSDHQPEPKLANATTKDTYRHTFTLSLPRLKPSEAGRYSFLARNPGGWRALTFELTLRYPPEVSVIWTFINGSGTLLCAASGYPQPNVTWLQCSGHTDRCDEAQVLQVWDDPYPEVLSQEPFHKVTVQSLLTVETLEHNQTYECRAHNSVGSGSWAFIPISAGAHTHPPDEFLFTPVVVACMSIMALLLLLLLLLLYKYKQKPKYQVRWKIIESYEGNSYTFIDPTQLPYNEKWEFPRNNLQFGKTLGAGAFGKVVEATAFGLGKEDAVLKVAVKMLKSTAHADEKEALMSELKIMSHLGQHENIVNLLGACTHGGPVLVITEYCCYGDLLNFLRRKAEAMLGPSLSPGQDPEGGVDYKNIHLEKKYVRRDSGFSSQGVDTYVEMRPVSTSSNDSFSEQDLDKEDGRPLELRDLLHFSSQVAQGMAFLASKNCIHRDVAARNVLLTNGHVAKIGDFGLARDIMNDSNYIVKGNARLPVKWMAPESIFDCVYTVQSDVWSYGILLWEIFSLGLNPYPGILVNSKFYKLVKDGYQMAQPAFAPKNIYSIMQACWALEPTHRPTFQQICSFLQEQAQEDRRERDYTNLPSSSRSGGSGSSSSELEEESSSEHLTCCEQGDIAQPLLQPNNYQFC
Sequence of Vascular endothelial growth factor receptor 3 (Homo sapiens) (P35916 whole entry): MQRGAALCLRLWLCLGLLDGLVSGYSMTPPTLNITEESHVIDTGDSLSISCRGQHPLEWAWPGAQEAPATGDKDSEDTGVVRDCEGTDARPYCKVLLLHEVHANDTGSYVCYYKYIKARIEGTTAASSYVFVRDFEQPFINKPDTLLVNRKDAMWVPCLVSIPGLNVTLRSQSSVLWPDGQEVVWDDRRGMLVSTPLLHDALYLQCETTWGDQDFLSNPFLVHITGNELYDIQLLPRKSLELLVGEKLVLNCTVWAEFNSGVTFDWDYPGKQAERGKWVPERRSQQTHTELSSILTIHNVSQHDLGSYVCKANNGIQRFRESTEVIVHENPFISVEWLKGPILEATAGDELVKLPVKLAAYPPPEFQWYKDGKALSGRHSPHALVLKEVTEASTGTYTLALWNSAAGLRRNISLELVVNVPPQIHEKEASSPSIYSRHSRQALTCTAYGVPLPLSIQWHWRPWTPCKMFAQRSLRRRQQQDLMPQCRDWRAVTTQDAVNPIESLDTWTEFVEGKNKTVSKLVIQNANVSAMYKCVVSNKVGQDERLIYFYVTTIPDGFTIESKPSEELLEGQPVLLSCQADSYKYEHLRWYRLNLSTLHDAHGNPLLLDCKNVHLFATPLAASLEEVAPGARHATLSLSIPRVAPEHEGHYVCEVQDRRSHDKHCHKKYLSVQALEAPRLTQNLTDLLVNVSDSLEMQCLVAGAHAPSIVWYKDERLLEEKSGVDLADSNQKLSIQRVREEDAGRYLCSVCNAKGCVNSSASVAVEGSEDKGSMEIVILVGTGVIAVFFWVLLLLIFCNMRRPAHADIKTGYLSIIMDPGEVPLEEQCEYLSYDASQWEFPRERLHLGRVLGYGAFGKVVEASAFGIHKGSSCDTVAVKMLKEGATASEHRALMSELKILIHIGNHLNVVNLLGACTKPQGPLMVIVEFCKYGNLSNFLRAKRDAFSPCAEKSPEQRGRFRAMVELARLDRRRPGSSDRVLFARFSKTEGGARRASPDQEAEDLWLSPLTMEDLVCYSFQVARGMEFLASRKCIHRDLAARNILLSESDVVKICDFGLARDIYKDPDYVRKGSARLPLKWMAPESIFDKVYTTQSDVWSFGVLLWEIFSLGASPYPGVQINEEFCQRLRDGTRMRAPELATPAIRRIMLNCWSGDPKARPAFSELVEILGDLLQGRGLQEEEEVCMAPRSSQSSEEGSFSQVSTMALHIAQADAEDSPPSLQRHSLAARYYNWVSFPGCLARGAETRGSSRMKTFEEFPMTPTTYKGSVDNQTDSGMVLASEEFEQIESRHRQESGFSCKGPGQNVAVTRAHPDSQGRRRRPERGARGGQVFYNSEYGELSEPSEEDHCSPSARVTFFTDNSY
Sequence of Serine/threonine-protein kinase Nek7 (Homo sapiens) (Q8TDX7 whole entry, looked up): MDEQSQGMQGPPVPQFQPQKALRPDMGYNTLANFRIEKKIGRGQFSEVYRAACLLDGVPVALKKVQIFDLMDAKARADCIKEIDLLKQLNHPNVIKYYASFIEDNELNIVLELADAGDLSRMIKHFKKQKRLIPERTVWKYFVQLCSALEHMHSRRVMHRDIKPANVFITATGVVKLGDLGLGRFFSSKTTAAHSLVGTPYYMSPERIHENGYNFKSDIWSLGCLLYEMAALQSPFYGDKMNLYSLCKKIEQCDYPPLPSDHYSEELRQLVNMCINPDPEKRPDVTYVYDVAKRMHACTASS
Sequence of Serine/threonine-protein kinase Nek6 (Homo sapiens) (Q9HC98 whole entry): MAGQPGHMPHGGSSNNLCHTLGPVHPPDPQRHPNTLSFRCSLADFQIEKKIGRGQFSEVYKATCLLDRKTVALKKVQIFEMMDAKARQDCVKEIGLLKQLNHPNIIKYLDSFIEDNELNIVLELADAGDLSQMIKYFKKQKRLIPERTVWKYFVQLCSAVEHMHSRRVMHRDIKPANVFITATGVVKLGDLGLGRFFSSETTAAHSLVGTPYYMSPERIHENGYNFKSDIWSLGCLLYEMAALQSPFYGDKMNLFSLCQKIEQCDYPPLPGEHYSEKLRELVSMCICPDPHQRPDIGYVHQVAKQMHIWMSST
Sequence of Serine/threonine-protein kinase PLK1 (Homo sapiens) (P53350 whole entry): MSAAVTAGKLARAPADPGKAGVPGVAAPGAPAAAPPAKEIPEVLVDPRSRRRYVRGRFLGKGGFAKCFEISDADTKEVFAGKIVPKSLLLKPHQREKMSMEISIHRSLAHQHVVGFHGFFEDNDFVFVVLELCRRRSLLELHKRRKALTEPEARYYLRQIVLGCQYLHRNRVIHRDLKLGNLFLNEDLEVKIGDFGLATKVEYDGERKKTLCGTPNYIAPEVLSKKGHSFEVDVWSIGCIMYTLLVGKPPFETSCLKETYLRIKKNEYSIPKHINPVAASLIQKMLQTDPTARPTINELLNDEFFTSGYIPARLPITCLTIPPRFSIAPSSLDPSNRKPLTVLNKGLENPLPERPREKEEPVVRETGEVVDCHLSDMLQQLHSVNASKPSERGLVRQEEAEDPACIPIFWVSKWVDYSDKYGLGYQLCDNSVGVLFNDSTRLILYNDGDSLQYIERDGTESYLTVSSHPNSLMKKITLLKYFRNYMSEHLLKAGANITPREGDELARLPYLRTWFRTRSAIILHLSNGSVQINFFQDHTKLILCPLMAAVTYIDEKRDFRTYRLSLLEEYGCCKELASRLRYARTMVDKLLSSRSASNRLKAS

SMILES | inhibition [1] [%] | inhibition [2] [%] | inhibition [3] [%] | inhibition [4] [%] | inhibition [5] [%] | inhibition [6] [%] | inhibition [7] [%] | inhibition [8] [%] | inhibition [9] [%] | inhibition [10] [%] | inhibition [11] [%] | inhibition [12] [%] | inhibition [13] [%] | inhibition [14] [%] | inhibition [15] [%] | inhibition [16] [%] | inhibition [17] [%] | inhibition [18] [%] | inhibition [19] [%] | inhibition [20] [%]
O=C(Nc1n[nH]c2cc(-c3ccc(F)cc3)ccc12)C1CC1 | 3.59 | 2.65 | 1.94 | 4.38 | 4.67 | 0.6 | 2.6 | 5.51 | 3 | 8.59 | 6.43 | 2.87 | 1.93 | 6.08 | 1.98 | 1.27 | 1.78 | 1.64 | 1.6 | 2.62
COc1cc(N2CCN(C(C)C)CC2)ccc1Nc1nc(Nc2ccc(F)cc2C(N)=O)c2cc[nH]c2n1 | 4.36 | 3.16 | 11.2 | 3.34 | 2.89 | 2.32 | 5.57 | 2.07 | 7.1 | 4.13 | 13.5 | 16 | 64.8 | 83 | 40.7 | 3.45 | 2.68 | 11.7 | 48.1 | 2.48
CC(=O)NCc1cccc(C#Cc2cncnc2Nc2ccc(OCc3cccc(F)c3)c(Cl)c2)c1 | -1 | 0.64 | 1.25 | 0.96 | 0.7 | -1.02 | -2.65 | 4.09 | 2.44 | 0.38 | -3.77 | 1.79 | 1.35 | 8.83 | -1.12 | 2.27 | 3.6 | 1.13 | 0.82 | 1.08
